# Test results as given in paper PMC5540273 (PLoS ONE, 2017).
# System: T1, p38-gamma
# T1 construct: gene MAPK12
# Settings: concentration: 1 μM, replicates: in singlicate; n = 1
# 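Also: KINOMEscan kinase panel screen.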
row,Structure (SMILES),%Inh [%]
1,O=C(Nc1n[nH]c2cc(-c3ccccc3F)ccc12)C1CC1 [SB-733371],19
2,C[C@@H]1CC[C@H](C(=O)NC2CCCCC2)CN1c1cc(-c2ccc3c(N)n[nH]c3c2)nc(N)n1 [GSK2291363],45
3,COc1cc2ncn(-c3cc(OCCCc4ccccc4)c(C(N)=O)s3)c2cc1OC [GSK205189],0
4,CCc1nc(-c2cccc(C)c2)c(-c2ccncc2)s1,10
5,COc1ccc(Nc2nccc(N3CCC(NS(=O)(=O)c4ccc(NC(C)=O)cc4)C3)n2)cc1 (stereo not drawn) [GSK1379729],17
6,COc1cc(Nc2nccc(N3CCC(NC(=O)C4COc5ccccc5O4)C3)n2)cc(OC)c1OC (stereo not drawn) [GSK1379761],39
7,CC(C)(C)c1ccc(C(=O)Nc2cn3cc(-c4ccccc4)ccc3n2)cc1,8
8,CCCNC(=O)Nc1ccc(Oc2ncnc3ccn(C)c23)cc1,3
9,O=C(NCc1cccs1)c1cc(C(=O)c2c(Cl)cccc2Cl)c[nH]1 [GW823670],0
10,Cl.NS(=O)(=O)c1cccc(Nc2cc(-c3ccc(F)cc3)n[nH]2)c1 [GW824645],0
11,COC(=O)c1c(-c2ccccc2)c2cc(Br)ccc2c(=O)n1Cc1ccc(S(C)(=O)=O)cc1,29
12,COc1cc2ncn(-c3cc(OCc4ccncc4)c(C(N)=O)s3)c2cc1OC [GSK336313],0
13,Nc1nc(-c2ccccc2F)c(-c2ccnc3ccccc23)s1 [GW560459],0
14,CN1C(=O)C(Nc2ccccc2)=C(c2ccccc2)C1=O [SB-300079],0
15,O=c1cc(N2CCOCC2)nc2n(Cc3ccc(F)c(Cl)c3)ccn12 [GSK2297099],0
16,O=C(NCCNc1ccnc(Nc2ccc(F)cc2)n1)Nc1ccc2c(c1)OCO2 [GSK1379882],19
17,Nc1nc(N)c2nc(-c3ccccc3)[nH]c2n1 [SKF-12778],0
18,COC(=O)c1c(-c2ccccc2)c2cc(C)ccc2c(=O)n1Cc1ccccc1,0

row,Structure (SMILES),%Inh [%]
1,COc1cc2nccc(Nc3ccc(OCc4ccc(NC(C)=O)cc4)cc3)c2cc1OC.Cl [GW440135],0
2,Cc1nn2c(=O)cc(N3CCOCC3)nc2n1Cc1cccc(Cl)c1Cl [GSK2342769],0
3,O=C(Nc1n[nH]c2nc(-c3ccccc3)c(Br)cc12)C1CC1 [SB-708998],26
4,COc1cc2ncn(-c3cc(OCc4ccc(S(C)(=O)=O)cc4)c(C(N)=O)s3)c2cc1OC [GW869979],24
5,COc1cccc(C2=C(Nc3cccc(C(=O)O)c3)C(=O)NC2=O)c1 [SB-390770],0
6,COc1cc(Nc2ccnc3ccc(C(F)(F)F)cc23)cc(OC)c1OC [GW577382],0
7,CCC(=O)c1c(-c2ccccc2)c2cc(Cl)ccc2c(=O)n1Cc1ccc(C(=O)O)cc1,0
8,COc1cccc(-n2cnc3c(N)ncnc32)c1 [SKF-97416],52
9,Nc1nccc2scc(-c3ccc4c(c3)CCN4C(=O)Cc3ccccc3)c12 [GSK2576924],5
10,Cc1cccc(-c2nc(Nc3ccc4c(cnn4C)c3)c3ccccc3n2)n1 [GW876731],16
11,CCS(=O)(=O)c1ccc(OC)c(Nc2ncc(-c3ccc(F)cc3)o2)c1.Cl [GW591947],6
12,CCn1c(-c2nonc2N)nc2ccccc21 [SB-693162/GW549034],10
13,Nc1n[nH]c2ncc(-c3ccccc3)cc12 [SB-517081],31
14,COc1cccc(C2=C(N(C)c3ccccc3)C(=O)NC2=O)c1 [SB-334865],0
15,Cc1ccccc1COc1cc(-n2cnc3cc(Cl)ccc32)sc1C(N)=O [GW813349],20
16,COc1ccc(-c2coc3ccc(-c4nnc(SCc5cccc(C#N)c5)o4)cc23)cc1,7
17,CN(C)c1cc(-c2ccc3c(N)n[nH]c3c2)nc(N)n1 [GSK2219329],0
18,COc1cc2nccc(Nc3cccc(Oc4ccccc4)c3)c2cc1OC.Cl [GW284543],0
